# Assay results as given in PubChem BioAssay (EPA / NIEHS).
# Records with an inconclusive call do not appear. The source made the active and inactive calls. How the source made its calls: active means hit-call score of the fitted dose curve at least 0.9, where 1 is the maximum; inconclusive means response in the unintended direction; inactive means score below 0.9.
# Assay: TOX21_p53_BLA_p5_viability: Viability Assessment in the Tox21 HCT-116 p53 Agonism Beta-lactamase Assay, Phase 5 (AID 2283600)
# Excerpt: TOX21_p53_BLA_p5 is a cell-based, single-readout assay that uses HCT116, a human intestinal cell line, […] in a 1536-well plate.TOX21_p53_BLA_p5_viability is an assay readout measuring cellular ATP content and detected with CellTiter-Glo Luciferase-coupled ATP quantitation.TOX21_p53_BLA_p5_viability used a type of viability reporter where loss-of-signal activity can be used to understand changes in the cell viability. Furthermore, this assay endpoint can be referred to as a secondary readout, because this assay has produced multiple assay endpoints where this one serves a viability function. To generalize the intended target to other relatable targets, this assay endpoint is annotated to the cell cycle intended target family, where the subfamily is cytotoxicity.
# Thawing Method: Place 14 mL of pre-warmed thaw medium into a 15 mL of conical tub. Remove the vial of cells to be thawed from liquid nitrogen and thaw rapidly by placing at 37C in a water bath with gentle agitation for 1-2 minutes. Decontaminate the vial by wiping with 70% ethanol before opening in a biological safety cabinet. Transfer the vial contents drop-wise into 14 mL of thaw medium in a sterile 15-mL conical tub. Centrifuge cells at 900 rpm for 4 minutes and resuspend in thaw medium. Transfer contents to the T75 tissue culture flask containing Thaw Medium and place flask in a humidified 37C/5% CO2 incubator. Switch to growth medium at first passage.Propagation Method: Aspirate medium, rinse once in DPBS, add 0.25% Trypsin/EDTA and swirl to coat the cell evenly. Add an equal volume of Growth Medium to inactivate Trypsin after 2-3 minutes incubation at 37C. Centrifuge cells at 900 rpm for 4 minutes and resuspend in growth medium. Cell should be passage or fed at least twice a week.Assay Protocol: Harvest cells from culture in growth medium and resuspend in assay medium. 2.2 Dispense 4000 cells/5 uL/well into 1536-well black/clear bottom plates using a Multidrop dispenser. After the cells were incubated at 37C for 5 hours, 23 nL of compounds dissolved in DMSO were transferred to the assay plate by a PinTool resulting in a 217-fold dilution. Incubate the plates for 16 hours at 37C, 5% CO2. Add 1 uL of 6X LiveBLAzer FRET B/G (CCF4-AM) Substrate Mixture to each well using a BioRAPTR dispenser and incubate the plates at room temperature for 2 hours. Measure fluorescence intensity at 460 and 530 nm emission and 405 nm excitation by an Envision detector. Data is expressed as the ratio of 460nm/530nm emissions. Add 4 uL of Cell-titer Glo to each well using BioRAPTR and incubate the plates at room temperature for […]. For cell viability readout that measures cytotoxicity, 4 ul/well of CellTiter-Glo reagent was added into the assay plates using a Flying Reagent Dispenser. After 30 min incubation at room temperature, the luminescence intensity in the plates was measured using a ViewLux plate reader.
Compound,outcome,AC50
CC1(C)[C@H](C=C(Cl)Cl)[C@@H]1C(=O)O[C@@H](C#N)c1cccc(Oc2ccccc2)c1,inactive,–
CC(=O)OC1CN2CCC1CC2 (stereo not given),inactive,–
O=C(O)/C=C\C(=O)O,inactive,–
BrC(Br)Br,inactive,–
CCOP(=O)(OCC)Oc1ccc([N+](=O)[O-])cc1,inactive,–
c1ccc2cc3c(cc2c1)-c1cccc2cccc-3c12,inactive,–
CCOC(=O)c1cn2nc(OP(=S)(OCC)OCC)cc2nc1C,inactive,–
BrC(Br)C(Br)(Br)Br,inactive,–
CCCCCc1cc(O)c2c(c1)OC(C)(C)c1ccc(C)cc1-2,–,19.8 µM (active)
CCOC(=S)S,inactive,–
O=C1NCN(c2ccccc2)C12CCN(CC1COc3ccccc3O1)CC2 (stereo not given),inactive,–
Cc1cccc(N)c1C,inactive,–
COC(=O)C1(O)c2ccccc2-c2ccccc21,inactive,–
CC=C(CC)C(=O)NC(N)=O,inactive,–
C[C@H](N)[C@H](O)c1ccc(O)c(O)c1,inactive,–
ClCC(Cl)(Cl)Cl,inactive,–
COC(C)(C)CCC[C@H](C)C/C=C/C(C)=C/C(=O)OC(C)C,inactive,–
CC[n+]1c(-c2ccccc2)c2cc(N)ccc2c2ccc(N)cc21,inactive,–
C=CCSSCC=C,inactive,–
COc1ccc(CN2CCNCC2)c(OC)c1OC,inactive,–

Compound,outcome,AC50
CC(Cc1ccccc1)NCc1ccccc1Cl (stereo not given),inactive,–
N#CC(Cl)(Cl)Cl,inactive,–
N=C(N)[Se],inactive,–
O=[N+]([O-])c1ccc2ccc3cccc4ccc1c2c34,inactive,–
CNC(=O)ON=C(CSC)C(C)(C)C,inactive,–
O=[N+]([O-])[O-].[Tl+],inactive,–
CNc1ccc(C(=O)CC(O)CCC(C)C2OC(=O)CC(O)CC(=O)CC(O)CC(O)CC(O)CC(O)CC3(O)CC(O)C(C(=O)OC)C(CC(O[C@@H]4O[C@H](C)[C@@H](O)[C@H](N)[C@@H]4O)/C=C/C=C/C=C/C=C/C=C/C=C/C=C/C2C)O3)cc1 (stereo not given in full) (tested in a mixture with another compound),inactive,–
Cc1cc(C(C)(C)c2cc(C)c(O)c(C)c2)cc(C)c1O,–,83.3 µM (active)
CC1OC(C)OC(C)O1 (stereo not given),inactive,–
ClC(Cl)(Cl)Br,inactive,–
Cc1nnc2n1-c1ccc(Cl)cc1C(c1ccccc1Cl)=NC2,inactive,–
CC(C)CCON=O,inactive,–
CCCCCCCCCCCOC(=O)c1ccccc1C(=O)OCCCCCCCCCCC,inactive,–
O=C(O)CC(Cl)C(=O)O (stereo not given),inactive,–
O=c1ccc2cc(O[C@@H]3O[C@H](CO)[C@@H](O)[C@H](O)[C@H]3O)c(O)cc2o1,inactive,–
CO[C@]12CC[C@@]3(C[C@@H]1[C@](C)(O)C(C)(C)C)[C@H]1Cc4ccc(O)c5c4[C@@]3(CCN1CC1CC1)[C@H]2O5,inactive,–
Nc1cc(Cl)ccc1O,inactive,–
ClCCOCOCCCl,inactive,–
C[C@]12N[C@H](Cc3ccccc31)c1ccccc12,inactive,–
CCCCCCC1CCOC1=O (stereo not given),inactive,–
